# Compound activity as filed in PubChem.
# D1 ag – human D1 receptor agonism; P21728; HEK293 T-REx D1 cells, calcium flux, agonist mode; activation, % at 2 µM; actives 1% (n = 360,000); AID 504660; also: 0% is about no effect
# Target sequence (P21728 whole entry, looked up): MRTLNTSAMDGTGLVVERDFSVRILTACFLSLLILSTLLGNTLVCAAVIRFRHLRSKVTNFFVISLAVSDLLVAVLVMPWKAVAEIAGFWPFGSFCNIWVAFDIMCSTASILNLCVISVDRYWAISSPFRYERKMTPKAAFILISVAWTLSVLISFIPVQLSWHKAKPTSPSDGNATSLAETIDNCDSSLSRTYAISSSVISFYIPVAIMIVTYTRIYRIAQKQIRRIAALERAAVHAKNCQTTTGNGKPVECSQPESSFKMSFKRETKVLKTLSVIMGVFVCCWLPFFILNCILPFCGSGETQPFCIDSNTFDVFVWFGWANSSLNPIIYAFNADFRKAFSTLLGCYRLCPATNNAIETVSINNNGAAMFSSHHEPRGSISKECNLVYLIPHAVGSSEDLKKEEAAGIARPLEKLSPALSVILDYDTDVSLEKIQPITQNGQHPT
#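 Inducible HEK293 T-REx D1 cells, force-coupled to calcium signalling, were plated at 4000 cells/well with tetracycline and held overnight at 30 C. After no-wash calcium dye loading, compound-evoked calcium rise over 180 s flagged agonists.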
# TRHR enhancer-1 – allosterically enhances the human TRH receptor. P34981. TRHR cells, fluo-8 calcium fluorescence, EC20 TRH enhancement. enhancement, % at 2 µM. actives 0.66% (n = 360,000). AID 493056; in the data active = enhancement above about 30%; also: 0% is about no effect
#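 TRHR-expressing cells loaded with fluo-8 calcium dye were read kinetically (ex 480/em 530) during compound addition, then stimulated with an EC20 of TRH (10 nM final). Enhancement of the Gq-mediated intracellular calcium response was scored.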
# TRHR agonist-1 – TRH receptor (human) agonism; P34981; TRHR cells, calcium flux fluo-8, FDSS agonist mode; activation, % at 2 µM; actives 0.18% (n = 360,000); also: 0% is about no effect
#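 Steps: seed TRHR cells overnight; add fluo-8 no-wash Ca dye, RT 30 min–1.5 h; record 10 s baseline; pin-transfer compounds; monitor fluorescence 1 cycle/s for the agonist window. Calcium increases flag candidate agonists.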
# D1 antag – blocks dopamine activation of the human D1 receptor | AID 504652 | activity change, negative = inhibition, % at 10 µM | HEK293 TREx D1 cells, calcium flux, dopamine EC80; hits give low values | actives 3.2% (n = 360,000) | P21728; in the data active = activity change below about -30%; also: % is scaled to controls: 0 for no effect and ±100 for the full control effect
#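 Using tetracycline-induced force-coupled D1 Hek293 cells and a calcium dye, signals were followed for 180 s after compound, then for 180 s after EC80 dopamine, to detect inhibitors.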
# D1 PAM – enhances dopamine response at the human D1 receptor | P21728 | HEK293 TREx D1 cells, calcium flux, dopamine EC20 potentiation | potentiation, % at 10 µM | actives 0.036% (n = 360,000); in the data active = potentiation above about 30%; also: 0% is about no effect
# TRHR enhancer-2 – confirmation of human TRH receptor allosteric enhancers; activity change, negative = inhibition, % at 46.1 µM; 970 tested, under 10 active; TRH receptor cell assay, enhancer confirmation qHTS; AID 493076; shares compounds with TRHR enhancer-1; active = well fitted curve in the direction sought with a large enough effect; inconclusive = small, poorly fitted or top-dose-only effect, or another doubt; inactive = no such curve, though single readings can be large; an effect the other way counts as inactive or inconclusive;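 also: compound effect scored on response to added TRH at EC20 of 10 nM; 0% is about no effect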
# TRHR agonist-2 – human TRH receptor agonism confirmation; actives 8% (n = 970); TRHR-expressing cells, agonist activation read-out; Potency, µM (series often up to 46.1 µM), for inactives: at the top dose activation, usual class: activators; shares compounds with TRHR enhancer-1; active = well fitted curve in the direction sought with a large enough effect; inconclusive = small, poorly fitted or top-dose-only effect, or another doubt; inactive = no such curve, though single readings can be large; an effect the other way counts as inactive or inconclusive; also: potency is read from the fitted curve at half-maximal effect; 0% is about no effect; nearly all actives have a fitted effect of over 75% in size
# The depositor's hits bear a star; ? = inconclusive; · = no result given. Sampled rows, rich in hits. Any-hit rate of the full collection: about 4.7%. Rule as the data show it, unless noted: active = activation above about 30%; inactive = the rest.
SMILES,D1 ag,TRHR enhancer-1,TRHR agonist-1,D1 antag,D1 PAM,TRHR enhancer-2,TRHR agonist-2
CCOc1ccc(S(=O)(=O)NCCc2sc3nc(-c4ccc(F)cc4)nn3c2C)cc1,16,-6,0,·,3,·,·
O=C(NCCOc1ccccc1)C1CCC(=O)N(C2CCCCCC2)C1 (centres undefined),11,58*,0,-3,-2,4,-1%
O=C(CNC(=O)c1ccc(F)cc1)c1ccc(Cl)cc1,15,43*,-1,-33*,-7,-7,0%
COc1ccc(OCC(O)Cn2c(=N)n(Cc3ccccc3)c3ccccc32)cc1 (centres undefined),48*,-1,1,-46*,-20,·,·
CCc1oc(C(=O)OC)cc1CSC(=N)N,5,-3,-1,-23,-7,·,·
O=C(CSc1nnc(-c2ccccc2)c(-c2ccccc2)n1)NCc1ccco1,0,61*,0,8,-3,-13,2%
O=C1c2ccccc2-c2onc3ccc(N4CCCC4)c1c23,167*,-13,54*,-21,8,5,?
CC1(C)Oc2ccc(C(=O)NC3CCCCC3)cc2N(CC#N)C1=O,4,46*,0,8,-2,1,7%
Cc1c(Cl)cccc1NC(=O)Nc1c[nH]c(=O)[nH]c1=O,2,-4,0,-1,-4,·,·
CCOc1cccc(CC(=O)N2CCc3c([nH]c4ccc(OC)cc34)C2c2ccc(F)cc2)c1OCC (centres undefined),2,-1,0,4,-3,·,·
O=C(COC(=O)c1ccc(O)cc1)NC1CCCC1,3,28,0,0,4,·,·
O=c1[nH]c2cc3ccccc3cc2nc1C(F)(F)F,17,-4,29,-2,9,-2,?
CCc1cnc2c(c1SCC(=O)Nc1ccc(Cl)cc1)c(=O)n(C)c(=O)n2C,1,-1,0,·,-1,·,·
Cc1c(NC(=O)CN2C(=O)NC(C)(c3ccccc3)C2=O)c(=O)n(-c2ccccc2)n1C (centres undefined),3,48*,0,-32*,-5,-2,0%
Cc1cccc(N(CC(=O)Nc2cccc(Cl)c2C)S(C)(=O)=O)c1C,4,8,0,23,-2,·,·
CCN(CC)S(=O)(=O)c1ccc(C(=O)N(c2ccc(C)cc2)C2C=CS(=O)(=O)C2)cc1 (centres undefined),4,42*,-1,33,4,-7,-1%
Cc1ccc(NC(=O)C(=O)c2cc(C)n(-c3ccc(F)cc3)c2C)cc1C,0,3,0,-10,-3,·,·
CCOC(=O)c1cnc2c(C)cc(C)cc2c1Nc1ccccc1OCC,1,-4,0,-18,1,·,·
COCC(C)NC(=O)C1=CC(c2ccc3c(c2)OCO3)=NS(=O)(=O)N1C (centres undefined),5,1,0,-6,-2,·,·
COC(=O)c1ccccc1NC(=O)C1(c2cccs2)CCOCC1,-2,4,0,·,-1,·,·
CC1=NN(c2ccccc2)C(=O)/C1=C/c1cccs1,0,-10,28,0,9,-13,1%
CCOc1ccc(CCNC(=O)c2cc3c(=O)[nH]c4ccc(C)cc4c3s2)cc1OCC,2,0,1,12,-2,·,·
CCCN1CCC(CCOc2ccccc2)(C(=O)OCC)CC1,3,56*,0,2,-2,-4,1%
COCCNC(=S)N/N=C/c1ccc(-c2ccc([N+](=O)[O-])cc2)o1,88*,2,34*,-4,2,-8,10µM*
COCCCNC(=O)C1CCN(C(=O)c2cnn(-c3ccccc3)c2-n2cccc2)CC1,1,6,0,10,5,·,·
SMILES,D1 ag,TRHR enhancer-1,TRHR agonist-1,D1 antag,D1 PAM,TRHR enhancer-2,TRHR agonist-2
NC(=O)NCCCC(NC(=O)c1ccc(C#CC2(O)CCCCC2)cc1)C(=O)O (centres undefined),4,43*,0,-4,-4,-4,-1%
Cn1c(C(=O)N2CCCC(C(=O)NCc3cccs3)C2)cc2sccc21 (centres undefined),3,-11,-1,4,2,·,·
COc1ccc(N2CCN(S(=O)(=O)c3ccc4c(c3)NC(=O)CS4)CC2)cc1,5,1,0,-16,7,·,·
CSc1ccc(CCNC(=O)C2CCN(c3ncnc4c3nc3n4CCCCC3)CC2)cc1,2,1,-1,-14,-2,·,·
C=CCc1cc(C=O)cc(OCC)c1OCc1ccc(Cl)cc1,6,45*,0,10,2,-3,1%
CN1C(=O)c2cccc3c(N(C)C)ccc(c23)C1=O,60*,8,44*,-2,2,7,16µM*
CCOc1ccc(NS(=O)(=O)c2ccc(C(=O)NCC3(N(C)C)CCCCC3)cc2)cc1,0,0,-1,2,6,·,·
Cc1cc(C=C(C#N)C#N)c(C)n1-c1ccccc1,5,-9,1,-18,1,·,·
CCCCC(=O)N(c1ccc(C(=O)O)cc1)c1nc(-c2ccc(Cl)cc2)c(CC)s1,1,63*,0,-8,-3,-17,?
O=C(CN1CCN(CCOCCO)CC1)N1c2ccccc2Sc2ccc(Cl)cc21,0,9,0,-6,2,·,·
CCn1c(CC(=O)Nc2ccccc2)n[nH]c1=S,3,52*,0,7,0,0,-1%
OCC1(CCc2ccccc2)CCN(Cc2ccccc2Cl)CC1,8,60*,3,20,-5,-5,5%
COc1ccc(CNCc2ccc(C(=O)O)s2)cc1,2,-2,1,17,-1,·,·
O=C(Cn1nnc2ccccc21)C1CC1,4,47*,0,7,-5,-3,-1%
COc1ccc(NC(=O)CN(C)C(=O)CNC(=O)c2sc3ccccc3c2Cl)cc1,1,45*,0,-1,-9,1,1%
Cc1ccc2c(c1)c(Sc1ccccc1)c(CC(=O)O)n2C,3,20,99*,8,8,-7,1%
O=Cc1c(NCc2ccco2)nc2ccccn2c1=O,0,46*,0,-1,-3,-7,4%
CCCn1c(SCC(=O)N2CCCCC2)nnc1C(C)C,4,-5,32*,7,-2,-4,1%
CCC(=O)NCCSc1c[nH]c2ccccc12,0,0,0,-16,-5,·,·
